SMILES strings stand for the structures. Where “and” joins values, the source holds several entries; their conditions need not be identical. Identical values can stand only once. Results filed as inconclusive are left out. Calls of active or inactive are those of the source. Unless noted, calls come from the whole dose curve; as a rule, active = well fitted curve in the direction sought with a large enough effect; inconclusive = small, poorly fitted or top-dose-only effect, or another doubt; inactive = no such curve, though single readings can be large; an effect the other way counts as inactive or inconclusive.

Assay [1] is described as follows: Cell Viability - LYMP1-002 - Assay at 16 hr (AID 948).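 Note: 0% = DMSO alone and full effect = 92 µM tetraoctylammonium bromide.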 The procedure, abridged: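 ATP luminescence (CellTiter-Glo) was measured after 16 hr compound exposure at 37 C of 2500 lymphoblastoid LYMP1-002 cells per well. Concentration-response curves were fitted with the Hill equation to give AC50.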
Assay [2] is described as follows: MultiTox-Fluor Cytotoxicity Assay - LYMP1-002 - Live Cells (AID 955).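 Note: cells exposed to compound for 16 hours; % is set by controls: 0 for no effect and ±100 for the full control effect.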 The procedure, abridged: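 Cells were seeded at 2500 per well and incubated 5 hr. Compounds were then added for 16 hr at 37 C, followed by MultiTox-Fluor reagent for 60 min at room temperature and fluorescence reading of viable-cell protease signal.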
The nature of assay [3]: Cell Viability - LYMP2-005 (AID 967).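 Note: plate controls were DMSO only for no effect and 92 µM tetraoctylammonium bromide control for full effect.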 In short, it runs like this: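 LYMP2-005 human lymphoblastoid cells (2500/well) were treated with compounds for 24 h at 37 C. Intracellular ATP was then measured by CellTiter-Glo luminescence after 30 min at room temperature. AC50 values came from Hill-equation fits of qHTS concentration-response data.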
The nature of assay [4]: Cell Viability - LYMP2-013 (AID 970).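 Note: 0% = DMSO only and full inhibition = tetraoctylammonium bromide control; nearly all actives have a fitted effect of over 55% in size.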 The procedure, abridged: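 Cytotoxicity is scored as a concentration-dependent drop in intracellular ATP in human lymphoblastoid cells after 24 hr compound exposure at 37 C. ATP is quantified by luciferase luminescence, and AC50 values come from Hill-equation modeling.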
The nature of assay [5]: Cell Viability - LYMP2-007 (AID 979).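 Note: cells exposed to compound for 24 h before reading; 0% = DMSO only and the negative end = 92 µM tetraoctylammonium bromide; nearly all actives have a fitted effect of over 60% in size.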 In short, it runs like this: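 Cells are seeded at 2500 per well and rested 5 hr. Compounds are then added over a concentration series for 24 hr at 37 C. CellTiter-Glo is added for 30 min at room temperature before luminescence reading.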
Assay [6] in a line: Cell Viability - LYMP2-012 (AID 982).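 Note: cellular ATP by luciferase luminescence where a drop means cytotoxicity; cells exposed to compound for one day before reading; 0% = DMSO only and full loss = 92 µM tetraoctylammonium bromide; nearly all actives have a fitted effect of over 55% in size.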
Assay [7] in a line: Cell Viability - LYMP2-020 (AID 986).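 Note: plate controls were DMSO only for no effect and tetraoctylammonium bromide at 92 µM for full effect; nearly all actives have a fitted effect of over 55% in size.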 The procedure, abridged: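 Seed 2500 cells per well and incubate 5 hr at 37 C. Add compounds at a concentration series and incubate 24 hr at 37 C. Add CellTiter-Glo, wait 30 min at RT, read luminescence, and fit a Hill curve for AC50.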
Assay [8] in a line: Cell Viability - LYMP1-002 - Assay at 40 hr (AID 994).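 Note: 0% = DMSO only and full inhibition = 92 µM tetraoctylammonium bromide; nearly all actives have a fitted effect of over 60% in size.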 The procedure, abridged:
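Cells are plated at 2500 per well and rested 5 hr at 37 C. Compounds are added and incubated 40 hr at 37 C. CellTiter-Glo reagent is added for 30 min at room temperature before luminescence is read.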

The target of assay [9] is Glucocorticoid receptor (Homo sapiens) (UniProt P04150). Put plainly: qHTS assay for small molecule antagonists of glucocorticoid receptor signaling (AID 588533; active = well fitted inhibition curve with a large enough effect in the signal ratio, with a control signal flat, not every such curve was filed as active; the % refers to the signal ratio;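 note: cells stimulated with 2 nM dexamethasone as agonist; % is set by controls: 0 for no effect and ±100 for the full control effect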). The procedure, abridged:
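Antagonist-mode qHTS: compound titrations added to GRE-bla HeLa cells, then dexamethasone 2 nM final; 18 h, 37 C. CCF4 FRET fluorescence normalized to dexamethasone and DMSO; IC50 from Hill fit.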
For orientation: In qHTS, concentration-response curves come from the screen itself.

The nature of assay [10]: qHTS assay for small molecule antagonists of peroxisome proliferator-activated receptor delta signaling (AID 588535; active = well fitted inhibition curve with a large enough effect in the signal ratio, with a control signal flat, not every such curve was filed as active; the % refers to the signal ratio;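 for max response: cells co-treated with a PPAR-delta agonist as stimulator during compound exposure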). The note with it: HEK293T PPARd-UAS-bla, beta-lactamase FRET ratio, 18 h; 460 nm channel. The procedure, abridged: (§1)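 Titrations were run on PPAR-delta-UAS-bla HEK293T cells in charcoal/dextran-stripped serum, incubated 18 h at 37 C. CCF4 fluorescence (460/530 nm) after 2 h RT; Hill equation yields IC50 and maximal response.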

The target of assay [11] is Peroxisome proliferator-activated receptor delta (Homo sapiens) (UniProt Q03181). The description is as above. In short, it runs like this: as §1
Assay [12] has as its target Peroxisome proliferator-activated receptor gamma (Homo sapiens) (UniProt P37231). As to the kind of experiment: qHTS assay for small molecule antagonists of peroxisome proliferator-activated receptor gamma signaling (AID 588537; active = well fitted inhibition curve with a large enough effect in the signal ratio, with a control signal flat, not every such curve was filed as active; the % refers to the signal ratio;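 note: reporter cells co-stimulated with 50 nM rosiglitazone agonist during compound treatment; % of control where 0% means no effect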). In short, it runs like this:
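Antagonist-mode β-lactamase reporter screen run as a titration series. HEK293 PPARγ-UAS-bla cells are stimulated with rosiglitazone (50 nM final) for 16 h, then CCF4 is read at 460/530 nm. Data are scaled between DMSO and rosiglitazone and fitted to the Hill equation.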

A short description of assay [13]: qHTS assay for cell viability of HEK293 cells (AID 743288). Note: % is set by controls: 0 for no effect and ±100 for the full control effect; nearly all actives have a fitted effect of over 50% in size. The note with it: ATP luminescence (CellTiter-Glo), 18 h; max response: stronger effect = lower value. In short, it runs like this: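 Readout is luciferase-coupled ATP content (CellTiter-Glo luminescence, 30 min room temperature) as a measure of metabolically competent cells. Parental HEK293 cells were plated 5 h or more before compound addition, then treated 18 h at 37 C.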

The target in assay [14] is Mitogen-activated protein kinase 10 (Mus musculus) (UniProt Q61831). Put plainly: JNK3 AlphaScreen Assay (AID 530; active = well fitted curve in either direction with a large enough effect, not every such curve was filed as active;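 note: kinase came from lysate of stimulated human HepG2 cells; signal reports phosphorylation of biotinylated GST-cJun 1-79 at Ser73 with 10 µM ATP; % is set by controls: 0 for no effect and ±100 for the full control effect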). The procedure, abridged:
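qHTS titrations with 15 min compound pre-incubation before adding ATP (10 uM final). Read-out: AlphaScreen of Ser73-phosphorylated biotin-GST-cJun using HepG2 lysate JNK3 activated by IL-1β and TNFα.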
In general terms: Bead proximity is the source of the signal in Alpha formats.

The target in assay [15] is Estrogen receptor (Homo sapiens) (UniProt P03372). Put plainly: qHTS assay for small molecule antagonists of estrogen receptor alpha signaling (AID 588513; active = well fitted curve in the direction sought with a large enough effect in the signal ratio, with a control signal flat, not every such curve was filed as active; the % refers to the signal ratio; note: % is set by controls: 0 for no effect and ±100 for the full control effect). The procedure, abridged:
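Antagonist mode: inhibition of 0.5 nM 17-beta-estradiol-driven beta-lactamase reporter in HEK 293 ER-alpha-UAS-bla cells, 18 h at 37C, CCF4 readout after 2 h at RT. Normalised to estradiol and DMSO; titration fitted to Hill.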

For assay [16] the target is unchanged. As to the kind of experiment: qHTS assay for small molecule agonists of estrogen receptor alpha signaling (AID 588514; calls by dose curve; note: nearly all actives have a fitted effect of over 70% in size; note: potency is the fitted concentration of half-maximal effect;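 for activation: 0% = vehicle only and 100% = reference agonist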). In short, it runs like this: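 Efficacy is expressed against 20 nM 17-beta-estradiol (100%) and DMSO basal (0%); EC50 from Hill equation. Assay: beta-lactamase reporter in ER-alpha-UAS-bla HEK 293 cells, 18 h compound incubation, CCF4 detection.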

Assay [17] in a line: qHTS assay to identify small molecules that stimulate interleukin-8 (IL-8) secretion (AID 651758; active = well fitted activation curve with a large enough effect in the signal ratio; the % refers to the signal ratio; note: potency is the fitted concentration of half-maximal effect; for activation: 0% is about no effect). The procedure, abridged:
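Secreted IL-8 measured homogeneously by TR-FRET (two labelled anti-IL-8 antibodies, 1-3 h at room temperature) after a 16 h, 37 C compound treatment of THP-1 cells at 2000 cells/well.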

The nature of assay [18]: Cell Viability - LYMP2-006 (AID 978). Note: % is set by controls: 0 for no effect and ±100 for the full control effect; nearly all actives have a fitted effect of over 60% in size. In short, it runs like this:
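Potency values are Hill-fit AC50s for decreases in intracellular ATP (CellTiter-Glo luminescence). LYMP2-006 lymphoblastoid cells, 2500 per well, were exposed to compound in complete culture medium for 24 hr at 37 C.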

Assay [19] can be described thus: Cellular Toxicity (caspase-3) Hek293 (AID 664).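 Note: cells exposed to compound for 16 h at 37 °C before readout.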 As to conditions: HEK293 caspase-3 activation, DMSO = 0%, 100 µM tamoxifen = 100%; at 92.2 µM (top of the series). The procedure, abridged:
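qHTS, HEK293 (human embryonic kidney), 16 h cpd exposure in complete medium. Caspase-3/7 activation = luminescence increase; normalized to DMSO/100 uM tamoxifen; Hill-fit AC50.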

Assay [20] deals with Peroxisome proliferator-activated receptor gamma (Homo sapiens) (UniProt P37231). As to the kind of experiment: qHTS assay for small molecule agonists of peroxisome proliferator-activated receptor gamma signaling (AID 588536; active = well fitted curve in the direction sought with a large enough effect in the signal ratio, with a control signal flat, not every such curve was filed as active; the % refers to the signal ratio;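 note: 0% = DMSO basal wells and 100% = rosiglitazone at 2 µM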). In short, it runs like this: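 Cells were plated and held 6–6.5 h at 37 C, then compounds were added as a titration series. After a further 16 h, CCF4 dye was loaded for 2 h at room temperature and emission at 460/530 nm recorded.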
Peroxisome proliferator-activated receptor gamma (Homo sapiens), sequence (P37231 whole entry, looked up): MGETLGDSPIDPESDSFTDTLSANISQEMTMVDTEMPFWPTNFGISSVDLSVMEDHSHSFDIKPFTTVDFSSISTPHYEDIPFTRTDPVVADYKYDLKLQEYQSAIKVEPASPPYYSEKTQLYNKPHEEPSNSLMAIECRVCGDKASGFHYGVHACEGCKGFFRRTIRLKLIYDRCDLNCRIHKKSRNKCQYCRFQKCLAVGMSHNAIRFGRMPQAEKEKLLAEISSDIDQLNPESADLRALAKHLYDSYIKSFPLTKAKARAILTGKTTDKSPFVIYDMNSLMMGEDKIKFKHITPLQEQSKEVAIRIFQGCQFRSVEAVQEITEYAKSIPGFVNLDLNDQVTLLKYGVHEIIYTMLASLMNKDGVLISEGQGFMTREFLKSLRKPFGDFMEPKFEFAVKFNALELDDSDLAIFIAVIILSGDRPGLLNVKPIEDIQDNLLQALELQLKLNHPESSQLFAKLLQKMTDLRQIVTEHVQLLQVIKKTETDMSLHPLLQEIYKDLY

Estrogen receptor (Homo sapiens), sequence (P03372 whole entry, looked up): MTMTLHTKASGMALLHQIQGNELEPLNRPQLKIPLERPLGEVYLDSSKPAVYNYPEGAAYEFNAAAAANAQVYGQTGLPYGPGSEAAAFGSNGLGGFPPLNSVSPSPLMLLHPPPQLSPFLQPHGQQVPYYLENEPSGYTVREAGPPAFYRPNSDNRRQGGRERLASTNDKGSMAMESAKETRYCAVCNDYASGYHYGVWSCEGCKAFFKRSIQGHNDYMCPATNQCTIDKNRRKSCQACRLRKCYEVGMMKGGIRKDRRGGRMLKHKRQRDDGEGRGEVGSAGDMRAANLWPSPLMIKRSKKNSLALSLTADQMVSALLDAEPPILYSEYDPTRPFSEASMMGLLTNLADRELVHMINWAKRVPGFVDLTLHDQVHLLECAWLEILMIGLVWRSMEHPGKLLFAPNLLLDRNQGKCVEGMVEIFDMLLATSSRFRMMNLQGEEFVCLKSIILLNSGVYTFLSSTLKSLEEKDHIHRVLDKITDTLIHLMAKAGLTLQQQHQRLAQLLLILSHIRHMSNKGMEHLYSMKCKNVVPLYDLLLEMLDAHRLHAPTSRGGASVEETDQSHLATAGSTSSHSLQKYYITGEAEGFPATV
Peroxisome proliferator-activated receptor delta (Homo sapiens), sequence (Q03181 whole entry, looked up): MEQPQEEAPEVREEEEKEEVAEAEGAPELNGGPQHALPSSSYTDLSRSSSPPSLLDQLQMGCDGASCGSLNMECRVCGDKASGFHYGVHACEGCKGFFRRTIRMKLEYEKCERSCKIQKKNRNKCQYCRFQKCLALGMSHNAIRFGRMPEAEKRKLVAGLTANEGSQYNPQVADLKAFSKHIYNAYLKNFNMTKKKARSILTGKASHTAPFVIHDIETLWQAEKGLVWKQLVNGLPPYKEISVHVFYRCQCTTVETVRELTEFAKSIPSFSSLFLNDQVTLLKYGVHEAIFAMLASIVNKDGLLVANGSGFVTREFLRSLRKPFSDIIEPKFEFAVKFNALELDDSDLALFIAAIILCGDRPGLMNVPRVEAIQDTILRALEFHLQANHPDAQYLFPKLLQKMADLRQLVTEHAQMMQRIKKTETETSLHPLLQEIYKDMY
Glucocorticoid receptor (Homo sapiens), sequence (P04150 whole entry, looked up): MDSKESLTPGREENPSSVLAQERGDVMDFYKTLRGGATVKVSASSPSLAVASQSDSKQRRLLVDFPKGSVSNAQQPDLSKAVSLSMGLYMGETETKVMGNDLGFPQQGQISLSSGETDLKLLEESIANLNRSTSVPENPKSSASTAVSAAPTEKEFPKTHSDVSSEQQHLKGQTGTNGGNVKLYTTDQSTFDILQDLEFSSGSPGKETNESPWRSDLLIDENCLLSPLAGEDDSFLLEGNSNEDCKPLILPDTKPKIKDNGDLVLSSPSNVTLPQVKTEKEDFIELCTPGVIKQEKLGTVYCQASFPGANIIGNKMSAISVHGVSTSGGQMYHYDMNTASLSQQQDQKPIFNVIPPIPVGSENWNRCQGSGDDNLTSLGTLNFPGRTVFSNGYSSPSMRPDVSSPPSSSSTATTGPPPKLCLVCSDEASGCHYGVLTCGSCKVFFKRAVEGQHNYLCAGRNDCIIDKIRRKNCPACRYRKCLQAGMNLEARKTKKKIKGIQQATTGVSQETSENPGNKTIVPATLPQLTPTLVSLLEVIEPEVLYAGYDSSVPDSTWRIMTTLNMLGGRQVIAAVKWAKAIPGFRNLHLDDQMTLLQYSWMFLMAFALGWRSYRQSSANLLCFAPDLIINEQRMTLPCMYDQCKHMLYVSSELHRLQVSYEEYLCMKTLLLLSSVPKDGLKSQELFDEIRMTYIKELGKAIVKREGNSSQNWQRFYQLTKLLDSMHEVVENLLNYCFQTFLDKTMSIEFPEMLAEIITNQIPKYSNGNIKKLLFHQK

`c1ccc(CSCc2ccccc2)cc1`: the Potency entry in assay [1], in [3], in assay [4], in [5], in assay [6] and in assay [7] was “inactive” in each case. In addition, the Potency result in assay [8], in [9] and in assay [12] was “inactive” throughout. The result in assay [2] and in assay [11] was inactive. Also, the results for the max response in assay [10] and in [13] were 13.7% and 1.27% (inactive), respectively.

`Oc1ccc(O)c2c(O)cccc12`: the Potency entry in assay [14], in assay [1], in assay [8] and in assay [16] was “inactive” in each case. The compound was classed as inactive in [2] and in assay [15]. The Potency in [17] is 75 µM (active). Besides, the max response in assay [13] was -5% (inactive).

Consider `CCCCCCN`, for which the Potency result in assay [3], in assay [4], in assay [18], in [5], in assay [6] and in assay [7] was “inactive” throughout. In addition, the Potency entry in assay [8] and in assay [16] was “inactive” in each case. For the same compound, the outcome in [15] was inactive. In addition, the max response in assay [13] was -3.69% (inactive).

For the compound `Cc1c2ccccc2c(C)c2c1ccc1ccccc12`, the Potency result in assay [1], in [4], in [18], in assay [5] and in assay [6] was “inactive” throughout. In addition, the compound was called inactive in assay [2] and in assay [15]. In addition, the Potency in [16] is 4.47 µM (active) and 15.8 µM (active).

Regarding `CC(=O)Nc1cccc(C)c1`, the Potency result in assay [14], in assay [6], in assay [16], in assay [9], in [12] and in [17] was “inactive” throughout. Further, the compound was classed as inactive in assay [15] and in [11]. Further, the max response in assay [10] is -12.4%; in assay [13] it was 2.07% (inactive).

`C=CC(C)(O)CCCC(C)CCCC(C)CCCC(C)C` (stereo not given): the Potency result in assay [14], in assay [1], in assay [4], in assay [18], in assay [8] and in assay [16] was “inactive” throughout. Moreover, the Potency entry in assay [12] is “inactive”. In addition, the caspase-3 activation in [19] is 1.05% (inactive). In addition, the outcome in assay [15] and in [11] was inactive. Further, the max response in [10] is 4.15%; in assay [13], -8.32% (inactive).

As to `CCOc1ccc2nc(N)sc2c1`, the Potency result in assay [14], in assay [1], in assay [3], in assay [4], in [18] and in assay [16] was “inactive” throughout. Further, in [9], the Potency entry is “inactive”. The call in assay [2], in assay [15] and in assay [20] was inactive.

In the case of `c1ccc(SCCSc2ccccc2)cc1`, the Potency entry in [1], in assay [3], in assay [5], in assay [8], in assay [12] and in [17] was “inactive” throughout. Besides, the compound was called inactive in assay [2] and in assay [11]. Further, the max response in assay [10] was 21.4%; in assay [13], 3.66% (inactive).

Take `Nc1ccc(-c2ccc(N)c(O)c2)cc1O`: the Potency entry in assay [14], in [1], in assay [4] and in assay [18] was “inactive” throughout. The outcome in assay [2] and in [15] was inactive. The max response in [13] was -18.5% (inactive).

On to `C[Si](C)(C)Cl`, for which the Potency entry in [1], in assay [6], in assay [7], in assay [8], in assay [16] and in assay [9] was “inactive” in each case. In assay [15], the outcome was inactive.

Consider `O=C(Cl)c1ccc([N+](=O)[O-])cc1`, for which the Potency result in assay [14], in assay [4], in assay [18], in [6], in assay [8] and in assay [16] was “inactive” in each case. The Potency result in assay [9] and in assay [17] was “inactive” each time. Besides, the compound was called inactive in assay [2], in assay [15] and in assay [11]. Besides, the values for the max response in assay [10] and in [13] were 8.99% and 0.724% (inactive), respectively.

Take `c1ccncc1`: in assay [19], the caspase-3 activation is -0.0676% (inactive). The Potency result in assay [1], in assay [3], in assay [4], in assay [5], in [6] and in [16] was “inactive” in each case. For the same compound, in assay [12], the Potency entry is “inactive”. Moreover, the compound was classed as inactive in assay [2], in assay [15] and in [20]. Moreover, the max response in assay [13] is 1.01% (inactive).

The record behind these values is PubChem BioAssay (NCATS).
